According to PubChem BioAssay AID588342 (National Center for Advancing Translational Sciences (NCATS), 2011):
The whole screen tested about 360,000 compounds, of which about 25,000 (6.9%) were called active. Roughly 9% stayed inconclusive and do not appear here. Calls come from the whole dose curve; as a rule, active = well fitted inhibition curve with a large enough effect; inconclusive = small, poorly fitted or top-dose-only effect; inactive = flat fitted curve, though single readings scatter. The entries come from a sample that favours actives as a whole. Where a call stands in place of a potency, no number is given.

Molecular target: Luciferin 4-monooxygenase (Photinus pyralis) (UniProt P08659)
Experiment: qHTS profiling assay for firefly luciferase inhibitor/activator using purifed enzyme and Km concentrations of substrates (counterscreen for miR-21 project); note: nearly all actives have a fitted effect of over 55% in size
Conditions: purified FLuc, luminescence inhibition; series mostly up to 57.5 µM
Procedure, shortened: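 Biochemical qHTS of compounds, final roughly 60 µM downward over six points, against 10 nM purified firefly luciferase using Km concentrations of substrates (10 uM D-luciferin, 10 uM ATP) in Tris acetate pH 7.5 buffer; luminescence output.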
Potency is the fitted concentration of half-maximal effect.

Sequence of Luciferin 4-monooxygenase (Photinus pyralis) (P08659 whole entry, looked up): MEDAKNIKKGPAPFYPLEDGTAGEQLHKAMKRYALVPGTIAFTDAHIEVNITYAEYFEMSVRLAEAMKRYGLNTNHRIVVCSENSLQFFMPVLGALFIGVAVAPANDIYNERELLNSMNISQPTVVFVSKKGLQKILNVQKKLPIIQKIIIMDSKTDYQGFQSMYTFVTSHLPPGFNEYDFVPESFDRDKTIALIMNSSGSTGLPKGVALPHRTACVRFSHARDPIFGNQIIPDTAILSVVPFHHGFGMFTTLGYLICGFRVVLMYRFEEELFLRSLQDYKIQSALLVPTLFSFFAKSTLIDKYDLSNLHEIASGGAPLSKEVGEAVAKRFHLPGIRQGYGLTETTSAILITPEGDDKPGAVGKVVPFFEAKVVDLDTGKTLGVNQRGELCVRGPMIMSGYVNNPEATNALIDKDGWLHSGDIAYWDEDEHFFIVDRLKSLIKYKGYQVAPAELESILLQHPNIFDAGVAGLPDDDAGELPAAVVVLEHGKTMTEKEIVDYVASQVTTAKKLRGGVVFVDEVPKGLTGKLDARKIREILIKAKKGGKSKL

SMILES	Potency
CCOC(=O)c1csc(NC(=O)Nc2cccc(OC)c2)n1	inactive
CCNC(=O)CC1C(=O)N(c2ccc(OC)cc2)C(=O)N1CCOC (stereo not drawn)	inactive
CN(C)c1ccc(NC(=O)c2ccncc2)c2ccccc12	inactive
COc1cccc(C(=O)Nc2nc3ccc(S(C)(=O)=O)cc3s2)c1	6.01 µM (active)
COc1cccc(-c2nnc(SCC(=O)N3CCC(C)CC3)o2)c1	inactive
COc1cc(/C=C(\C#N)c2nc3ccccc3[nH]2)ccc1O	4.78 µM (active)
CCOC(=O)c1sc(/N=C/C2=C(O)CC(C)(C)CC2=O)c(C(=O)OCC)c1C	19 µM (active)
CN(C)CCCN(C(=O)c1ccc(S(=O)(=O)N2CCCCCC2)cc1)c1nc2cc3c(cc2s1)OCCO3	inactive
CC(=O)Nc1nc(N(C)C)nc(N(C)C)n1	26.9 µM (active)
CCOC(=O)c1c(C)[nH]c(C(=O)NCCN2CCOCC2)c1C	inactive
O=C(CC1N=C2c3ccccc3N=C(SCc3ccc(F)cc3)N2C1=O)NCc1cccs1 (stereo not drawn)	inactive
Cc1nc(N2CCCCC2)sc1C=O	inactive
CCn1nccc1C(=O)Nc1ccc(S(=O)(=O)NC23CC4CC(CC(C4)C2)C3)cc1	inactive
CCN(CCCNC(=O)c1cc(Nc2ccc(OC)cc2)nc2ccccc12)c1cccc(C)c1	inactive
CC(C)(CNC(=O)CNC(=O)C1CCCCC1)N1CCOCC1	inactive
O=C(NCc1cccs1)C1CCN(S(=O)(=O)c2ccc3c(c2)OCCO3)CC1	inactive
COc1ccc2[nH]cc(CCN3C(=O)c4ccc(C(=O)O)cc4C3=O)c2c1	21.3 µM (active)
CCn1cc(C(=O)NCc2ccccc2)c(=O)c2cc(S(=O)(=O)N3CCCCC3)ccc21	inactive
CCc1nnc2c3ccccc3nc(N3CCN(c4ccc(C)cc4C)CC3)n12	inactive
O=C1CN(C(=O)Nc2ccccc2C(F)(F)F)C(c2ccccc2)c2c(sc3c2CCCC3)N1 (stereo not drawn)	inactive
COc1ccc2oc(=O)c(C(=O)N3CCN(c4ccccc4F)CC3)cc2c1	inactive
CCc1ccccc1N(C)C(=O)C1CCCN(c2ncnc3onc(-c4ccc(F)cc4)c23)C1 (stereo not drawn)	inactive
COc1ccc(C)cc1NC(=O)CCc1c(C)nn(-c2ccc(N3CCOCC3)nn2)c1C	inactive
CC(=O)NS(=O)(=O)c1ccc(NC(=O)C2C3C=CC(C3)C2C(=O)O)cc1 (stereo not drawn)	inactive
COc1cc2nc(Cl)nc(NCCO)c2cc1OC	inactive
COc1ccc(F)cc1C(=O)COC(=O)c1n[nH]c(=O)c2ccccc12	inactive

SMILES	Potency
S=C(NCc1ccc2c(c1)OCO2)NCc1ccco1	inactive
O=C(COc1ccccc1F)OCc1cc(=O)n2nc(C3CCCCC3)sc2n1	inactive
Cc1ccc(C)c(N2CCN(C(=O)Cn3nc(C)c4sc5ccccc5c4c3=O)CC2)c1	inactive
Cn1cc(CN2CCCCC2c2ccccn2)c(-c2ccc3c(c2)OCCO3)n1 (stereo not drawn)	inactive
COn1c(-c2ccc(Cl)cc2Cl)nc2ncccc21	inactive
CC(C)c1ccc(OCC(O)CN2CCN(c3ccccn3)CC2)cc1 (stereo not drawn)	inactive
CCOc1cc(/C=N/NC(=O)CN2CCCCC2)ccc1O	inactive
NNC(=O)c1ccc(Cl)cc1Cl	inactive
COc1ccc(/C=C/C(=O)c2ccc(OC)cc2O)cc1	7.57 µM (active)
O=c1[nH]n(-c2ccc([N+](=O)[O-])cc2)c(=O)c2ccccc12	inactive
O=S(=O)(Nc1cccc(-n2cnnn2)c1)c1cnc(Cl)c(Cl)c1	inactive
O=C(CSc1nnc(SCc2ccc(F)cc2)s1)Nc1ccc(C(=O)O)cc1	5.36 µM (active)
O=C(COC(=O)C1CC2C=CC1C2)Nc1ccccc1 (stereo not drawn)	16.9 µM (active)
CC(=O)NN1C(=O)c2ccccc2NC1c1ccccc1 (stereo not drawn)	inactive
O=C(CCCOc1ccccc1)Nc1cccc(C(=O)O)c1	15.1 µM (active)
CCc1ccc(NC(=O)N2CCN(C(=O)c3nsc4ccccc34)CC2)cc1	inactive
COC(=O)c1cc(NC(=O)c2nn(C)c(=O)c3ccccc23)cc(C(=O)OC)c1	inactive
CC(=O)c1cccc(NC(=O)CSc2nc3c(c(=O)[nH]2)CCC3)c1	inactive
O=C(COc1cc(Cl)c(Cl)cc1Cl)NCCc1ccccn1	inactive
COc1ccc([C@H]2CC(=O)C=C(c3ccc(C)cc3)C2)cc1	inactive
O=C(O)Cc1ccc(NC(=O)c2cccs2)cc1	12 µM (active)
COc1cc(OC)c(NC(=O)c2nc(-c3ccncc3)no2)cc1Cl	inactive
COC(=O)c1ccc(C2C(C(=O)Nc3ccccc3)=C(C)Nc3nc4ccccc4n32)cc1 (stereo not drawn)	inactive
CC(C)(C)OC(=O)N/N=C/c1ccc(C(=O)O)cc1	19 µM (active)
Cc1cc(OC(=O)c2ccccc2)c([N+](=O)[O-])c(=O)[nH]1	inactive
O=c1c2ccccc2n(Cc2cccc(Cl)c2)c(=O)n1Cc1ccccc1	inactive

SMILES	Potency
Cc1ccc(O)c(NC(=O)COc2cc(C)ccc2C)c1	inactive
COc1ccc(CCNC(=O)c2c3c(nc4ccccc24)C(=O)N(C2CCCCC2)C3)cc1OC	inactive
Cn1cnnc1SCC(=O)Nc1ccc(N2CCOCC2)cc1	inactive
Cc1ccc(SCC(=O)Nc2ccc3c(c2)OCCO3)cc1	6.75 µM (active)
c1ccc2[nH]c(-c3nc4ccccc4[nH]3)nc2c1	2.13 µM (active)
O=C(/C=C/c1cccc([N+](=O)[O-])c1)N1CCN(Cc2ccccc2)CC1	inactive
CCOC(=O)c1c(NC(=O)CCl)sc(C(=O)N(CC)CC)c1C	inactive
COc1ccc(C(=O)COC(=O)c2ccc3ccccc3n2)cc1	21.3 µM (active)
COc1ccc(N(CC(=O)Nc2cccc3ccccc23)S(C)(=O)=O)c(OC)c1	inactive
O=C1N=C(N2CCc3ccccc3C2)S/C1=C\c1ccc(O)cc1	16.9 µM (active)
Cc1cc(=O)n(CC(=O)Nc2cccc([N+](=O)[O-])c2)c(-n2nc(C)cc2C)n1	inactive
Cc1ccc(S(=O)(=O)n2nc(C)c(S(=O)(=O)N3CCCCCC3)c2C)cc1	inactive
COc1cc(OC)cc(C(=O)Nc2c(C(=O)Nc3ccc(F)cc3)oc3ccccc23)c1	2.69 µM (active)
COc1cccc(NC(=O)N2C3CCCC2CC(NC(C)=O)C3)c1 (stereo not drawn)	inactive
Cc1cc(C)cc(N(CC(=O)NC2CCCC2)C(=O)CCC(=O)Nc2cc(C)on2)c1	inactive
CCCC12CN3CC(C)(CN(C1)C3c1ccccc1Cl)C2=O (stereo not drawn)	inactive
COc1ccccc1N1CCN(C(=O)C2CCN(S(=O)(=O)c3c(C)noc3/C=C/c3ccc(C)cc3)CC2)CC1	inactive
COc1ccc(C)cc1Nc1nc(C)nc2c1oc1ccccc12	inactive
Cc1ccc(-c2cc(N)n(Cc3cccc(Cl)c3)n2)cc1	inactive
CN(C)S(=O)(=O)c1cccc(NC(=O)COC(=O)c2cc(=O)[nH]c(=O)[nH]2)c1	inactive
CCc1ccc(NC(=O)CCS(=O)(=O)c2cc3c(cc2Cl)NC(=O)CO3)cc1	inactive
CCCN1CN=C(NS(=O)(=O)c2ccc(NC(C)=O)cc2)NC1	inactive
COc1ccc(NC(=O)C(=O)NCc2ccco2)cc1	inactive
COc1cc(SC)ccc1C(=O)Nc1nc(C)cs1	0.0757 µM (active)
COc1ccc(OCc2ccc(-c3nc4ccccc4c(=O)n3N)o2)cc1	12 µM (active)
Cn1ccc2cc(S(=O)(=O)N3CCCC(C(=O)NCc4ccccc4F)C3)ccc21 (stereo not drawn)	inactive

SMILES	Potency
Cc1cc(C(=O)OCC(=O)Nc2nnc(C(C)C)s2)c2ccccc2n1	inactive
O=C(Cc1cccs1)N(CC1CCCO1)C1(C(=O)NC2CCCCC2)CCCCC1 (stereo not drawn)	inactive
COc1cc(/C=C2/C(=O)NN(c3cccc(Cl)c3)C2=O)cc(Br)c1O	30.1 µM (active)
COc1ccc(S(=O)(=O)Nc2cc(C)on2)cc1NC(C)=O	inactive
Cc1ccc(NC(=O)NCC(c2cccnc2)N2CCOCC2)cc1 (stereo not drawn)	inactive
Cc1ccc(C)c(NC2=NCC(=O)N2c2ccc3c(c2)OCCO3)c1	inactive
O=C(NCc1cccc(CNC(=O)Nc2cccc(O)c2)c1)Nc1cccc(O)c1	inactive
CCc1ccccc1NC1c2ccccc2C(=O)N1c1cccnc1 (stereo not drawn)	inactive
Cc1cc(-c2n[nH]c(=S)n2-c2ccc(C)c(C)c2)no1	inactive
COc1ccc(NS(=O)(=O)c2cc3c(cc2C)N(C(C)=O)CCO3)cc1	inactive
CCOC(=O)c1c(Cc2ccc(Cl)cc2)c[nH]c1C	19 µM (active)
CCCc1c(C(=O)O)cnn1-c1ccc(Cl)cc1	inactive
Cc1ccc(NC(=O)C2CCCN2S(=O)(=O)c2cccc3cccnc23)c(C)c1 (stereo not drawn)	inactive
CCOC(=O)c1c(SCC(=O)Nc2cccc(C)c2C)nc(=O)[nH]c1C	inactive
COc1ccc(S(=O)(=O)Nc2ccc3cn[nH]c3c2)cc1[N+](=O)[O-]	inactive
CCOc1ccccc1NC(=O)Cn1nnc(C(=O)Nc2ccc(C)c(C)c2)c1N	inactive
Cc1ccc(CN(C(=O)COc2ccc(Cl)cc2C)C2CCS(=O)(=O)C2)o1 (stereo not drawn)	inactive
COc1ccc(Cc2nc3ccc(C(=O)NCc4ccccc4Cl)cc3o2)cc1	inactive
CCCn1c(N)c(C(=O)CSc2nnc3n2CCCCC3)c(=O)[nH]c1=O	inactive
CN(C(=O)c1cccc(OC2CCN(S(=O)(=O)N(C)C)CC2)c1)C1CCOC1 (stereo not drawn)	inactive
Cc1csc(NC(=O)NC2(C(F)(F)F)Oc3ccccc3O2)n1	inactive
Cc1ccc(NC(=O)c2cccc(S(=O)(=O)N3CCCc4ccccc43)c2)nc1	inactive
Cc1cc(/C=C2\SC(=Nc3ccc(N4CCOCC4)cc3)N(C)C2=O)c(C)n1-c1cccnc1	inactive
CCCn1c(C)cc(/C=C(\C#N)C(=O)OCC(=O)N(C)c2c(N)n(Cc3ccccc3)c(=O)[nH]c2=O)c1C	10.7 µM (active)
Cc1cccc(N2CCN(C(=O)Cn3ncc4c5ccccc5n(C)c4c3=O)CC2C)c1 (stereo not drawn)	inactive
